Data reported in PubChem BioAssay AID492998 (Southern Research Specialized Biocontainment Screening …, 2010).
Out of some 2,300 compounds screened, about 550 (24%) were called active. The rule behind the calls is not given here. Only a sample is shown. Entries with a potency or affinity are not part of this list.

Assay: Vero E6 cell cytotoxicity, dose response, cytotoxicity control for non-replicating M. tuberculosis project, secondary assay (AID 492998)
Conditions: series mostly up to 20 µM
With `COc1cc(OC)cc(OC(=O)c2ccc3c(=O)n4c(nc3c2)CCC4)c1` the outcome was “inactive”. For `COc1ccc(N2C(=O)CC(Sc3nc4ccccc4s3)C2=O)cc1OC` (stereo not given), the outcome was “inactive”. In the case of `COc1ccc(C(=O)CCS(=O)(=O)c2ccc(C)cc2)cc1OC`, the outcome is reported as “inactive”. For `O=C(N/N=C/C=C/c1ccccc1)c1cccs1`, the outcome was “inactive”. In the case of `O=C1Nc2ccc(Br)cc2/C1=C/C(=O)c1ccc2c(c1)OCO2`, the outcome is reported as “inactive”. In the case of `CCOC(=O)Cc1nc2cc(Cl)ccc2o1`, the outcome is reported as “inactive”. In the case of `c1ccc(-c2nnc(SCc3nnc(-c4cccs4)o3)o2)cc1`, the outcome is reported as “inactive”. For `O=C1c2ccccc2CC1Sc1nnc(-c2ccncc2)o1` (stereo not given), the outcome was “inactive”. In the case of `CCn1cc(C(=O)O)c(=O)c2cc(F)c(N3CCN(C(=S)NC(=O)c4ccccc4)CC3)cc21`, the outcome is reported as “inactive”. For `O=C(COc1ccc(Cl)cc1)Nc1ccc(Cl)cn1`, the outcome was “inactive”. For `COc1cccc(COC(=O)CCNC(=O)c2ccc(Cl)cc2)c1OC`, the outcome was “inactive”. For `CC(/C=C/c1ccco1)=N\NC(=O)c1cccc(Cl)c1`, the outcome was “inactive”. For `CN(C)CC/C=C1/c2ccc(F)cc2Sc2ccc(Cl)cc21`, the outcome was “inactive”. In the case of `O=C(COC(=O)c1ccc(Cl)s1)c1ccc[nH]1`, the outcome is reported as “inactive”. With `O=C(NC(=S)Nn1cnc2c(cnn2-c2ccccc2)c1=O)c1ccccc1` the outcome was “inactive”. With `CC(NC(=O)c1cc([N+](=O)[O-])cc([N+](=O)[O-])c1)c1ccc(-n2ccnc2)cc1` (stereo not given) the outcome was “inactive”. For `Cc1cccc(C)c1NC(=O)c1sc(N)nc1-c1ccccc1`, the outcome was “inactive”. With `O=C(COC(=O)Cc1ccc(Br)cc1)Nc1ccc(N2CCOCC2)cc1` the outcome was “inactive”. For `O=C(COC(=O)c1cc2ccccc2oc1=O)Nc1ccc(F)cc1F`, the outcome was “inactive”. In the case of `Clc1ccc(OC2CCN(Cc3nc(CC4CC4)no3)CC2)cc1`, the outcome is reported as “inactive”. In the case of `CCOC(=O)CCSc1n[nH]c(=S)s1`, the outcome is reported as “inactive”. For `C(=C\c1ccccc1)/CSc1nc2ncccc2[nH]1`, the outcome was “inactive”. For `CC(C)=CCN1CCN(Cc2cn(C(C)C)c3ccccc23)CC1CCO` (stereo not given), the outcome was “inactive”. With `Cc1ccc(/C=C2\SC(N3CCCC3)=NC2=O)cc1` the outcome was “inactive”. For `CC(C)N1C(=O)NC(=O)C2(Cc3cc([N+](=O)[O-])ccc3N(C)C2c2ccccc2)C1=O` (stereo not given), the outcome was “inactive”. In the case of `Cc1ccc(OCC(=O)Nc2ccc([N+](=O)[O-])cc2)cc1`, the outcome is reported as “inactive”. In the case of `Cc1ccc(NC(=O)COCC(=O)Nc2ccc(C)cc2)cc1`, the outcome is reported as “inactive”. In the case of `O=C(N/N=C/C=C/c1ccccc1[N+](=O)[O-])c1ccncc1`, the outcome is reported as “inactive”. In the case of `O=[N+]([O-])c1c(Nc2ccccn2)cc(Cl)c2nonc12`, the outcome is reported as “inactive”. With `O=C(N/N=C/c1cccc([N+](=O)[O-])c1O)c1cccs1` the outcome was “inactive”. In the case of `O=C(NNc1nc2ccccc2s1)Nc1ccc(F)cc1`, the outcome is reported as “inactive”. For `COc1cc(Cl)cc(/C=N/NC(N)=O)c1O`, the outcome was “inactive”. For `NC(N)=N/N=C/c1cccc([N+](=O)[O-])c1O`, the outcome was “inactive”. For `CC1CCC/C(=C\Nc2ccc(C(=O)O)c(O)c2)C1=O` (stereo not given), the outcome was “inactive”. For `Oc1ccccc1Nc1nc(NCC2CCCO2)c2ccccc2n1` (stereo not given), the outcome was “inactive”. For `CCSc1nsc(NC(=O)Nc2ccc(F)cc2F)n1`, the outcome was “inactive”. In the case of `Clc1ccc(OCCCCN2CCc3ccccc3C2)cc1`, the outcome is reported as “inactive”. For `COc1ccc(CC(=O)Nc2nccs2)cc1OC`, the outcome was “inactive”. For `COc1ccc(CCNc2cc(-c3ccccc3)nc3ncnn23)cc1`, the outcome was “inactive”. With `CCOC(=O)Cn1c(C)c(Br)c(=O)c2cccc(C)c21` the outcome was “inactive”. For `FC(F)(F)c1nc(SCc2ccc(Cl)cc2Cl)n[nH]1`, the outcome was “inactive”. In the case of `CC1CCCN(CCC(=O)c2ccc(Br)cc2)C1` (stereo not given), the outcome is reported as “inactive”. For `CNc1nnc(Sc2ncccc2[N+](=O)[O-])s1`, the outcome was “inactive”. In the case of `CN(CC(=O)Nc1ccc(C#N)cc1)Cc1ccc(Cl)c(Cl)c1`, the outcome is reported as “inactive”. With `COC(=O)COc1ccc2c(=O)c(Oc3ccccc3)c(C)oc2c1` the outcome was “inactive”. For `Cc1ccc(C(=O)N/N=C/c2cccc3ccccc23)cn1`, the outcome was “inactive”. For `Cc1nn(C)cc1/C=N/NC(=O)c1sc2ccccc2c1Cl`, the outcome was “inactive”. In the case of `Cc1[nH]nc2c1C(c1ccc(OC(=O)c3ccco3)cc1)C(C#N)=C(N)O2` (stereo not given), the outcome is reported as “inactive”. For `CCC(=O)c1ccc(OCC(=O)OCC(=O)N2CCc3ccccc3C2)cc1`, the outcome was “inactive”. In the case of `O=C1NC(=O)C(=Cc2ccc(Oc3ccc([N+](=O)[O-])cc3)cc2)C(=O)N1`, the outcome is reported as “inactive”. In the case of `COc1ccc(/C(=N/O)C(C)(C)NO)cc1`, the outcome is reported as “inactive”. In the case of `CO/N=C/CC(=O)c1ccc(OC)cc1`, the outcome is reported as “inactive”. In the case of `C/C(=N/Nc1ccnc2cc(Cl)ccc12)c1ccc(N)cc1`, the outcome is reported as “inactive”. In the case of `CCC(C)(C)c1ccc(OCC(=O)Nc2ccncc2)cc1`, the outcome is reported as “inactive”. For `O=C(COc1ccccc1)Nc1nnc(-c2ccc(Cl)cc2)o1`, the outcome was “inactive”. In the case of `O=C(Nc1nnc(-c2ccc(Cl)cc2)o1)c1nc2ccccc2s1`, the outcome is reported as “inactive”. With `O=C(Nc1nnc(-c2ccc(Cl)cc2)o1)c1cccc(N2C(=O)CCC2=O)c1` the outcome was “inactive”. In the case of `O=C(Nc1nnc(-c2ccc(Cl)cc2)o1)C1=COCCO1`, the outcome is reported as “inactive”. In the case of `COC(=O)COc1cccc(/C=N/NC(=O)CCSc2ccccc2)c1`, the outcome is reported as “inactive”. With `Cc1ccc(-c2cc(C(F)(F)F)n3nc(C(=O)NCCCn4ccnc4)cc3n2)cc1C` the outcome was “inactive”. For `CCc1cc2c(=O)n(C(C)C(=O)OC3CCCCC3)cnc2s1` (stereo not given), the outcome was “inactive”. For `CCCCn1c(O)c(/C=C2/C=CC=N2)c(=O)[nH]c1=O`, the outcome was “inactive”. In the case of `N=C1/C(=C\c2coc3ccccc3c2=O)C(=O)N=C2SC=CN12`, the outcome is reported as “inactive”. For `CCOC(=O)C1CCN(c2nc3cc(OC)ccc3cc2C#N)CC1`, the outcome was “inactive”. With `COC(=O)c1cccc(NC(=O)COc2cccc([N+](=O)[O-])c2)c1` the outcome was “inactive”. With `O=C(NNC1CC(=O)N(c2ccccc2)C1=O)c1ccco1` (stereo not given) the outcome was “inactive”. In the case of `COC(=O)c1ccc(Cn2cc(C(F)(F)F)cc([N+](=O)[O-])c2=O)cc1`, the outcome is reported as “inactive”. For `O=C(CC1CCCCC1)NCc1ccccc1`, the outcome was “inactive”. With `Cc1nnc(N/N=C/c2ccc(-c3ccccc3F)o2)n1N` the outcome was “inactive”. With `COC(=O)CCn1c(C)cc(C(=O)COc2ccccc2C(N)=O)c1C` the outcome was “inactive”. With `Clc1ccc2c(N3CCCC3)ccnc2c1` the outcome was “inactive”. For `Fc1ccc(-c2nn(-c3ccccc3)cc2CNCc2ccccc2)cc1`, the outcome was “inactive”. For `O=c1oc(-c2cccs2)nc2c1cnn2-c1ccccc1`, the outcome was “inactive”. For `CSc1ccccc1C(=O)NCc1ccc(S(N)(=O)=O)cc1`, the outcome was “inactive”. For `Cc1[nH]n(-c2ccccc2)c(=O)c1C=Nc1cnc2ccccc2c1`, the outcome was “inactive”.
